Test results: ChEMBL document CHEMBL3988442, “University of Dundee, Small-Polar-MMV Screening Library” (2021)
For some of these results: Potency and affinity values are given separately.

Legend:
Set-up in all cases: scale not given: direction of the effect not stated beside the values
[1] = target: Protein translocase subunit SecA (Escherichia coli (strain K12)) (UniProt P10408); experiment: Assay to Identify E. coli SecA ATPase Inhibitors; type: functional; details: 30 µM
[2] = target: T1, Ubiquitin-activating enzyme e1, putative (Leishmania donovani (strain BPK282A1)) (UniProt E9BSI1); experiment: Leishmania donovani Ubiquitin Activating Enzyme (LdE1); type: functional; details: 30 µM
T1 sequence (whole entry): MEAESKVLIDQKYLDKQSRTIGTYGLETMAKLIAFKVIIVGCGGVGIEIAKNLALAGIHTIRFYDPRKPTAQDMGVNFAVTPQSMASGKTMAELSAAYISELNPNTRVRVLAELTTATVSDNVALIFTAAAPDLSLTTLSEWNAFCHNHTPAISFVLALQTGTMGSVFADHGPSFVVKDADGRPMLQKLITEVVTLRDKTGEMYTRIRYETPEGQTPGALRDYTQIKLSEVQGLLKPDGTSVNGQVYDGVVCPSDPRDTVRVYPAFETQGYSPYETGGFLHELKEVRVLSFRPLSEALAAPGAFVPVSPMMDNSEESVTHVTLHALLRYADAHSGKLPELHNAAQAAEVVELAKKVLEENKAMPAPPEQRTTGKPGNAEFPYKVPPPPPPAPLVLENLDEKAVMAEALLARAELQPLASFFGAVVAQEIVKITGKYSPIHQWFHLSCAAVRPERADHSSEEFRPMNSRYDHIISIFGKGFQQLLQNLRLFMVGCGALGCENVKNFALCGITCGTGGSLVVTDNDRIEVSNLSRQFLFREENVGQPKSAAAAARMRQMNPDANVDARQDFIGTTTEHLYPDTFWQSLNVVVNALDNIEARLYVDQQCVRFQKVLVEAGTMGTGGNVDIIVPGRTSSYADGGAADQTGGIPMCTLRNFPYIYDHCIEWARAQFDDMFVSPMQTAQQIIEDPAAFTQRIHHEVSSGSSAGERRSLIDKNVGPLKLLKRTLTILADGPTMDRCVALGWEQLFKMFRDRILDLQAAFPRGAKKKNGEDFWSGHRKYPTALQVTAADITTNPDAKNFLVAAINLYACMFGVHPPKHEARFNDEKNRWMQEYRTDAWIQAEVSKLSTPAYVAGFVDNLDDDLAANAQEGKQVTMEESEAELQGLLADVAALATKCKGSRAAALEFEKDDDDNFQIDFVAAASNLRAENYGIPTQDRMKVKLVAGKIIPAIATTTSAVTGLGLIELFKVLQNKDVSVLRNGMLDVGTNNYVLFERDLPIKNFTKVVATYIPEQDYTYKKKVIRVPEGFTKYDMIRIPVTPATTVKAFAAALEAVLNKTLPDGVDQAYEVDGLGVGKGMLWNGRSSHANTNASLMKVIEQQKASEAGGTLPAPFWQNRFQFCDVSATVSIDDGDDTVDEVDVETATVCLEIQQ

[3] = target: AMP-activated protein kinase, AMPK (Homo sapiens) (UniProt P54646+O43741+P54619+Q9UGJ0+Q9Y478+Q13131+Q9UGI9); experiment: AMP-dependent Kinase enzyme assay. An in vitro enzyme assay that detects ADP turnover that is directly proportional to AMPK activity. This uses naive AMPK that is activated during the assay with MK-8722; type: functional; details: 30 µM
[4] = target: Sialic acid-binding Ig-like lectin 9 (Homo sapiens) (UniProt Q9Y336); experiment: Hs-Siglec9 ALPHAscreen SOP 20170721; details: 10 µM
Trypanosoma cruzi = experiment: Trypanosoma cruzi phosphomannomutase and mannose-1-phosphate guanylyltransferase assay; type: functional; details: 10 µM
[5] = target: T2, Arginase-2, mitochondrial (Homo sapiens) (UniProt P78540); experiment: in vitro enzyme assay to detect the production of urea directly proportional to the activity of Arginase II; type: functional; details: 33.3 µM; also: in the data most compounds retested in dose-response had high values
T2 sequence (whole entry): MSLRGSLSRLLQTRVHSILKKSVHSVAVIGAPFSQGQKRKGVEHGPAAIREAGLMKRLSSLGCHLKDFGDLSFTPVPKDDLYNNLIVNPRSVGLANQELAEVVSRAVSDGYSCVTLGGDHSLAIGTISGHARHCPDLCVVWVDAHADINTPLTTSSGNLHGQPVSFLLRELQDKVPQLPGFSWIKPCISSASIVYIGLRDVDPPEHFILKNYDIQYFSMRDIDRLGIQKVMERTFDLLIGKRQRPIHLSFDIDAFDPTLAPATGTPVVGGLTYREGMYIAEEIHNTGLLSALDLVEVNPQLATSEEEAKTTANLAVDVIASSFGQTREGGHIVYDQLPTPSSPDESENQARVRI

[6] = target: T3, Proteasome subunit beta (Trypanosoma cruzi) (UniProt O96673); experiment: Trypanosoma cruzi proteasome chymotrypsin-like activity (TcProtChymo) assay.; also: in the data most compounds retested in dose-response had high values; type: functional; details: 9.37 µM
T3 sequence (whole entry): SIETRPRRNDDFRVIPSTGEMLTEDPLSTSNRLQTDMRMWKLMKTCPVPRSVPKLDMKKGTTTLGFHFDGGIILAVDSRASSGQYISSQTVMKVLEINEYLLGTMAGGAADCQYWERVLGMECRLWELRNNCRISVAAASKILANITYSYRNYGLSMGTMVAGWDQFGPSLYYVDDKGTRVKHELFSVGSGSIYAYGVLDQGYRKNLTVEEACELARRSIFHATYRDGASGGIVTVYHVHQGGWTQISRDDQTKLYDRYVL

Homo sapiens = species: Homo sapiens; experiment: To identify inhibition of the IFN signalling (Jak-Stat) pathway via expression of an eGFP reporter gene under the control of an IFN-stimulated response element (ISRE) containing MxA promoter.; type: functional; details: 30 µM
[7] = target: T4, Tyrosyl-tRNA synthetase, putative (Trypanosoma cruzi (strain CL Brener)) (UniProt Q4DSP6); experiment: Trypanosoma cruzi tyrosyl tRNA synthetase (TcYRS) _High Tyrosine SOP; type: functional; details: 30 µM; also: in the data most compounds retested in dose-response had high values
T4 sequence (whole entry): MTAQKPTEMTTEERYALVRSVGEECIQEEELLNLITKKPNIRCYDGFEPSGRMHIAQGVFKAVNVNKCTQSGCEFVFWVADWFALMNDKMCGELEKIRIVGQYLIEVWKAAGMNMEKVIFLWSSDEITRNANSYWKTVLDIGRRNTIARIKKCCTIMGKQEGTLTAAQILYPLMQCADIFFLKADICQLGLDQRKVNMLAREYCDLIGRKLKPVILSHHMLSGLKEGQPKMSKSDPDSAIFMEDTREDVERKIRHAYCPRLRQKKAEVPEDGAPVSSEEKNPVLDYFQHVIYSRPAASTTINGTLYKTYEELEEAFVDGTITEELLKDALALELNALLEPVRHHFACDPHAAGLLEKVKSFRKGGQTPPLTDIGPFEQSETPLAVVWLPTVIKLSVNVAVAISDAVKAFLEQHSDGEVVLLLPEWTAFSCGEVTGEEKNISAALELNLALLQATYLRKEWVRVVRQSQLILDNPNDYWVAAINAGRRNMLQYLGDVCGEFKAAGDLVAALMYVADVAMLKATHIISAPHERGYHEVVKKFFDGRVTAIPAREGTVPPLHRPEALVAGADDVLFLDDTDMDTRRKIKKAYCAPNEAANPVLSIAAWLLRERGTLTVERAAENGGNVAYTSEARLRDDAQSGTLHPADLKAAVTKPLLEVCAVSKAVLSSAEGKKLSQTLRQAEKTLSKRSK

[8] = target: T4, Tyrosyl-tRNA synthetase, putative (Trypanosoma cruzi (strain CL Brener)); experiment: Trypanosoma cruzi tyrosyl tRNA synthetase (TcYRS) SOP; type: functional; details: 30 µM
[9] = target: Chromo domain-containing protein 1 (Saccharomyces cerevisiae (strain ATCC 204508 / S288c) (Baker's yeast)) (UniProt P32657); experiment: ScCHD-1 Enzyme Inhibition Assay; type: functional; details: 30 µM; also: in the data most compounds retested in dose-response had high values
Chromo domain-containing protein 1 (Saccharomyces cerevisiae (strain ATCC 204508 / S288c) (Baker's yeast)), sequence (P32657 whole entry, the tested form may be a part): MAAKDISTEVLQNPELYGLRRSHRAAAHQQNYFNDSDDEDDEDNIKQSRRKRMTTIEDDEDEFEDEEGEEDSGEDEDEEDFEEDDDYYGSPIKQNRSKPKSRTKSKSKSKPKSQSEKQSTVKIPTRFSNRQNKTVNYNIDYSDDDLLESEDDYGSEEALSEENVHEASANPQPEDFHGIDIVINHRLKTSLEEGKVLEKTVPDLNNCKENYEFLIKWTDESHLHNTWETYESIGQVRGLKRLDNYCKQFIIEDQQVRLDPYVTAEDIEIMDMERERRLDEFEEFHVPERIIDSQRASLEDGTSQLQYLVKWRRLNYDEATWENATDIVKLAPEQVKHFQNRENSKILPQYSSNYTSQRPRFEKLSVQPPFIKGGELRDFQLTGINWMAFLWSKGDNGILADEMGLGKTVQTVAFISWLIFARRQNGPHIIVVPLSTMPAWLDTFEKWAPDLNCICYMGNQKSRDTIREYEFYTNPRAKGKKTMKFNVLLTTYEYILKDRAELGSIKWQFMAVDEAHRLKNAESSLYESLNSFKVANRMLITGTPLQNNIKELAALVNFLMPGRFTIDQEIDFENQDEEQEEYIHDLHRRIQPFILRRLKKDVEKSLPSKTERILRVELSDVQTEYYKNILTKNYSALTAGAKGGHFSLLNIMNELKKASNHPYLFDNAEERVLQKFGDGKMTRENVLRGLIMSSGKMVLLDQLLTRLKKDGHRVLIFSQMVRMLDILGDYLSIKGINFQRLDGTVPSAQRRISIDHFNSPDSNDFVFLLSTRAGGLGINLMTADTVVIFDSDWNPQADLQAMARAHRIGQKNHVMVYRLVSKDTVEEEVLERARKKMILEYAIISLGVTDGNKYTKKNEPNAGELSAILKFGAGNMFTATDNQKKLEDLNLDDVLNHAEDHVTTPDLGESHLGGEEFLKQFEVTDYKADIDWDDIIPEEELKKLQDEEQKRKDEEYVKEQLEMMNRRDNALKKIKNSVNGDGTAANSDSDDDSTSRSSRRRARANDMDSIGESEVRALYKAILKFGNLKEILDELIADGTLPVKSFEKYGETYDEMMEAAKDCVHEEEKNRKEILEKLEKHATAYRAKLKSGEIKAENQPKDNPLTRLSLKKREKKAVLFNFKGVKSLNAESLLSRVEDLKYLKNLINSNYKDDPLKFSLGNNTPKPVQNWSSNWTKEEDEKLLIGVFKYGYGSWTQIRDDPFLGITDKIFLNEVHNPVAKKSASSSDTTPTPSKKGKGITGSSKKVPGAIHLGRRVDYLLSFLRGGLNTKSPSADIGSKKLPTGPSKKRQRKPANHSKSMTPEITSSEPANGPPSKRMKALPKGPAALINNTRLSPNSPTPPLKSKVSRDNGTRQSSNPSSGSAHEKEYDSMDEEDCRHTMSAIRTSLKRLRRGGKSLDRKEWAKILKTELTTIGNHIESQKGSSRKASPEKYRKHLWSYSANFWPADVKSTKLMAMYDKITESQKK

Protein translocase subunit SecA (Escherichia coli (strain K12)), sequence (P10408 whole entry): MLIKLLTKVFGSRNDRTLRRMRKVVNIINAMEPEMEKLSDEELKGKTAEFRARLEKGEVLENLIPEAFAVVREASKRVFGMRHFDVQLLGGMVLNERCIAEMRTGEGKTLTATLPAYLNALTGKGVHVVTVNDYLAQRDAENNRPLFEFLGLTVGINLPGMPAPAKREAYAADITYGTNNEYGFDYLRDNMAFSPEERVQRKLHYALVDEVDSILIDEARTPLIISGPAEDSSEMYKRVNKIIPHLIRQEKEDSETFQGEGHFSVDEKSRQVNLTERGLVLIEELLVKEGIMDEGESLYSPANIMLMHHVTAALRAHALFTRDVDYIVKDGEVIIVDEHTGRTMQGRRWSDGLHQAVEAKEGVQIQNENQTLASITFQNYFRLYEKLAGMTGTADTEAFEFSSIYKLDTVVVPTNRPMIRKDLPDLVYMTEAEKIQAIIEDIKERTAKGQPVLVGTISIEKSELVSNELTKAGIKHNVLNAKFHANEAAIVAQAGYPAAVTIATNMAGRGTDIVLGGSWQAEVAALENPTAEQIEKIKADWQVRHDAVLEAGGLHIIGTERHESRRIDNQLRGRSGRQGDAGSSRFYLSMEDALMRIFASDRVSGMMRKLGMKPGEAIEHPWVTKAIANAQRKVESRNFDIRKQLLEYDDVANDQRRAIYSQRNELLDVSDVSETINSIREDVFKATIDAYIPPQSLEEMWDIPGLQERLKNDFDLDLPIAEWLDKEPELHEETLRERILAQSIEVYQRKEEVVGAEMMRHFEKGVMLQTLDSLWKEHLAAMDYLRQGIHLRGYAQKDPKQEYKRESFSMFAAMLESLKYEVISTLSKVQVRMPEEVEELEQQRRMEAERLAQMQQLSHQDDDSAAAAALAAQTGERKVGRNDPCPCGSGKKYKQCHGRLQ
Sialic acid-binding Ig-like lectin 9 (Homo sapiens), sequence (Q9Y336 whole entry): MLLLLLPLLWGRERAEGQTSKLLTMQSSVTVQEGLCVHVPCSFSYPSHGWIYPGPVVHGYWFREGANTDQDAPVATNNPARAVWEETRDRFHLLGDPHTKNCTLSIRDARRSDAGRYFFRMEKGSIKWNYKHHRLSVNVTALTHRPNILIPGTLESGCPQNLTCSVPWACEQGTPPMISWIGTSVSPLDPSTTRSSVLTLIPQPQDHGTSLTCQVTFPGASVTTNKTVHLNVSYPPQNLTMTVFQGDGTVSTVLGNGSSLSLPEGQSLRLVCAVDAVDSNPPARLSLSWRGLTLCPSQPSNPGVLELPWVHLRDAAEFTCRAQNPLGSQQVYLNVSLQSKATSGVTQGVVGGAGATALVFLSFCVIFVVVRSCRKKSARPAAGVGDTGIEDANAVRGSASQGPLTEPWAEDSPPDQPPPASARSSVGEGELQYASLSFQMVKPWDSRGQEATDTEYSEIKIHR

Structure (SMILES)	Percent Effect [1] [%]	Percent Effect [2] [%]	Percent Effect [3] [%]	Percent Effect [4] [%]	Percent Effect (Trypanosoma cruzi) [%]	Percent Effect [5] [%]	Percent Effect [6] [%]	Percent Effect (Homo sapiens) [%]	Percent Effect [7] [%]	Percent Effect [8] [%]	Percent Effect [9] [%]
Cc1cc(C(=O)N2C[C@@H]3COC[C@]3(c3nnc(C4CC4)o3)C2)on1	-4.61	13.3	-3.2	-0.841	1.16	-46.4	7.52	-5.46	-5.21	5	-9
Cc1nn(CC(=O)N2CCCC2Cn2cccn2)c(C)c1Cl (stereo not drawn)	-7.11	21.6	0.532	8.29	5.86	36.2	22.9	21.4	9.9	20.7	-6.56
COC(=O)c1ccccc1NC(=O)c1nc2ccccc2n(C)c1=O	-1.59	10.4	1.48	-0.871	5.82	1.94	6.79	17	4.23	16.7	-8.57
Cc1nc(CN2CCCC(NCc3c(C)nc4sccn34)C2)no1 (stereo not drawn)	-2.09	5.2	-2.06	-6.92	-1.31	0.712	15.9	45.2	10.7	19.5	-6.87
CCC(=O)N1Cc2nccn2CC(CN(C)Cc2cccnc2)C1 (stereo not drawn)	-1.64	13.3	10.6	-7.3	-4.72	1.17	7.49	-7.96	4.25	8.97	-6.9
Cc1cc(C)cc(NC(=O)CN2CCCC(n3cncn3)C2)c1 (stereo not drawn)	-3.62	8.11	1.86	6.56	8.08	-1.66	1.44	3.59	2.97	15.8	-2.91
CCN(Cc1ccc2c(c1)OCO2)Cc1nc(C)no1	2.35	18.9	-7.63	-8.65	-8.96	2.4	14.9	18.6	4.43	6.17	-4.89
c1ccc(CC2CCN(Cc3ccnc(-c4cccnc4)n3)CC2)cc1	0.966	-4.05	9.39	1.78	0.198	1.16	-1.56	18.1	4.3	6.49	7.16
